# Measurements from PubChem BioAssay (NCI).
# Compounds without any hit were thinned out: in the full panel of roughly 83,000, 20% have a hit.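 Single-concentration screen, 48 h exposure, 96-well plates. Endpoint: percent growth. Below 10 = active.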 Values without a mark were called inactive. Activity calls are given as the source filed them.
# How the values were obtained:
# Assay in all cases: NCI-60 one-dose screen, 48 h (100 = growth as untreated, 0 = no growth, -100 = all killed)
# SK-MEL-2 melanoma = details: 10 µM unless noted
# EKVX NSCLC = details: 10 µM unless noted
# SN12C renal = details: 10 µM unless noted
# UO-31 renal = details: 10 µM unless noted
# TK-10 renal = details: 10 µM unless noted
# ACHN renal = details: 10 µM unless noted
# CAKI-1 renal = details: 10 µM
# A498 renal = details: 10 µM unless noted
# CCRF-CEM leukemia = details: 10 µM unless noted
# MOLT-4 leukemia = details: 10 µM unless noted
# SR leukemia = details: 10 µM unless noted
# RPMI-8226 leukemia = details: 10 µM unless noted
# OVCAR-8 ovarian = details: 10 µM unless noted
# OVCAR-5 ovarian = details: 10 µM unless noted
# OVCAR-4 ovarian = details: 10 µM unless noted
# SK-OV-3 ovarian = details: 10 µM unless noted
# IGROV1 ovarian = details: 10 µM unless noted
# OVCAR-3 ovarian = details: 10 µM unless noted
# HS 578T breast = details: 10 µM unless noted
# NCI/ADR-RES ovarian = details: 10 µM unless noted
SMILES,growth (SK-MEL-2 melanoma),growth (EKVX NSCLC),growth (SN12C renal),growth (UO-31 renal),growth (TK-10 renal) [%],growth (ACHN renal),growth (CAKI-1 renal),growth (A498 renal),growth (CCRF-CEM leukemia),growth (MOLT-4 leukemia),growth (SR leukemia),growth (RPMI-8226 leukemia),growth (OVCAR-8 ovarian) [%],growth (OVCAR-5 ovarian) [%],growth (OVCAR-4 ovarian) [%],growth (SK-OV-3 ovarian),growth (IGROV1 ovarian),growth (OVCAR-3 ovarian) [%],growth (HS 578T breast),growth (NCI/ADR-RES ovarian)
Oc1ccc(CSc2nnc(-c3ccc(Br)cc3)n2-c2ccccc2)c2cccnc12,39.4%,43.1%,35%,8.19% (active),36.5,27%,36.7%,63.8%,22.9%,32.3%,37.7%,13.7%,23.4,54.4,35.7,23.3%,18.9%,41.5,13%,12.2%
O=C(CSc1ccc(-c2nc3ccccc3[nH]2)cn1)N1CCN(c2ccccc2F)CC1,88.4%,53.6%,90.4%,70.9%,86.5,93.2%,49.1%,77%,28.2%,14.6%,52.5%,50.2%,37.4,107,24.2,95.4%,80.7%,50.7,89.4%,29%
Cc1ccc(S(=O)(=O)N/N=C/c2cn(-c3ccc(F)cc3)nc2-c2ccc(S(C)(=O)=O)cc2)cc1,102%,96.6%,99.8%,89.8%,103,102%,98%,87.5%,103%,106%,107%,106%,102,105,101,105%,99.7%,109,107%,106%
Cc1nn(-c2ccc(Cl)cc2)c(C)c1N=Nc1ccc2oc(=O)ccc2c1,110%,85.6%,56.4%,64.8%,89.6,79.4%,73.7%,85.6%,82%,89.3%,67.1%,72.3%,56.9,104,34.4,114%,80.9%,104,75.9%,69.5%
Oc1ccc(CSc2nnc(-c3ccccc3)o2)c2cccnc12,35.4%,33.1%,32.1%,1.52% (active),28.6,10.4%,16.6%,70.7%,10%,14.4%,36.8%,14.1%,17.5,74,16.5,10.8%,18.5%,28.2,-3.94% (active),11.1%
O=c1oc2ccc(-c3ccc(F)cc3F)cc2c(=O)n1-c1cccc(C(F)(F)F)c1,-12.5% (active),8.73% (active),1.14% (active),-18.5% (active),15.4,4.3% (active),-12.2% (active),-34.1% (active),22.6%,5.65% (active),18.4%,-12.9% (active),12.4,10.4,13.4,0.403% (active),8.17% (active),10.9,-4.83% (active),4% (active)
Oc1ccc(CSc2nnc(-c3cnccn3)n2-c2ccccc2)c2cccnc12,42.6%,44%,24.5%,10.7%,37.7,15.4%,16.7%,10.9%,16.7%,21.3%,42.1%,29.1%,23.1,50.3,16.5,21.1%,16.3%,14.8,29.4%,10.9%
C#CCOc1ccccc1C(Nc1ccccc1)c1nnnn1C1CCCCC1 (stereo not drawn),110%,95.9%,104%,78.5%,106,93.9%,59.6%,104%,92.7%,88.3%,98.1%,89.7%,101,91.9,94.5,101%,89.6%,109,95.2%,96.1%
CCNC(=NCCCN(C)C)N/C(N)=N/c1nc2ccccc2s1,92.9%,90.9%,82%,64.3%,100,95.3%,65.1%,111%,82.3%,94.8%,55.1%,96.9%,90.9,95.6,107,89.9%,91.1%,104,92%,96.8%
COc1ccc(-c2ccc3c4c(cccc24)C(=O)N(N2C(=O)c4cccc5cccc(c45)C2=O)C3=O)cc1,111%,89.4%,105%,68.6%,134,96.3%,75.2%,100%,96.8%,101%,95.3%,29.4%,100,101,97.5,100%,92.4%,,101%,98.2%
COc1ccc(-c2nn(-c3ccccc3)cc2/C=C/C(=O)c2ccc(NC(=O)CCCCCCC(=O)NO)cc2)cc1,109%,97.2%,92.7%,93.7%,107,111%,81.9%,68.4%,92.5%,70.3%,110%,115%,99.7,108,97.5,91.7%,96.2%,96.2,87.2%,97.8%
O=C1[C@H]2Cc3c([nH]c4ccccc34)[C@@H](c3c(Cl)cccc3Cl)N2C(=O)CN1C1CCN(Cc2ccccc2)CC1,114%,96.2%,73.3%,75.9%,46.2,93%,67.6%,102%,21.7%,20%,32.7%,60.3%,74.5,107,83.9,115%,70.3%,109,87.6%,92.8%
CCCCCc1ccc(S(=O)(=O)N(C(C)=O)c2cccc(-c3csc(N(CCN4CCN(C)CC4)C(C)=O)n3)c2)cc1,92.8%,61.8%,62.6%,-69.2% (active),99.2,-10.5% (active),20.5%,71.1%,4.61% (active),-9.16% (active),-17.7% (active),-27.8% (active),60.7,92.2,47.1,100%,46.8%,,72.8%,48.3%
O=C(c1cccc(F)c1)n1ccc2cc(NC(=S)Nc3cccnc3)ccc21,102%,105%,95.9%,83.3%,94.8,103%,97%,92.4%,83.1%,84.9%,81.6%,99.3%,102,101,103,105%,97.4%,107,94.4%,105%
